# Experimental data taken from PubChem BioAssay (EPA / NIEHS).
# Values joined by “and” are separate entries in the source; they are usually repeats but may differ in a detail not shown here. Equal entries are not always repeated. Results filed as inconclusive are left out. Active and inactive are the calls of the source. The calls were made as follows, unless noted: active = hit-call score of the fitted dose curve at least 0.9, where 1 is the maximum; inactive = score below 0.9.
# Legend:
# [1] = BSK_BT_PBMCCytotoxicity: PBMC Cytotoxicity Assessment in the BioMAP Diversity Plus: BT Assay (AID 2284225); conditions: primary human B cells with PBMC;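 also: PBMC viability measured by Alamar Blue dye reduction fluorescence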
# In short: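 Viability by Alamar Blue reduction (6 h, ex/em 546/580 nm) after 90 h culture of SEB/TSST-1-activated PBMC (20 ng/mL each) given compound 1 h before activation. DMSO served as baseline for curve fitting.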
# [2] = read-out: Secreted IgG (sIgG), gene 3500; experiment: BSK_BT_sIgG: BioMAP Diversity Plus: BT Assay for Secreted IgG (sIgG) Biomarker Activity (AID 2284226); conditions: primary human B cells with PBMC
# In short: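 ELISA quantitation of secreted IgG from human B cells co-cultured with PBMC, sampled 24 h post-dosing. Values fitted relative to DMSO vehicle as baseline, positive fitting direction.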
# [3] = CCTE_Shafer_MEA_dev_AB: CCTE's Alamar Blue Assay for Cytotoxicity in the Neural Network Formation Assay, Shafer Lab (AID 2284083; active = hit-call score of the fitted dose curve at least 0.9, where 1 is the maximum;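 also: resazurin reduction fluorescence as viability of cultured neurons; twelve days of exposure from plating with re-dosing on DIV 5 and 9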)
# In short: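 Resazurin fluorescence, relative to DMSO, gauges viability after twelve days of exposure that began at plating of rat cortical neurons (1.5 x 10^5 cells/well, 48-well MEA); treatment renewed with full medium exchange on DIV 5 and 9.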
# [4] = CCTE_Shafer_MEA_dev_mutual_information_norm: CCTE's Neural Network Formation Assay for Mutual Information Normalization, Shafer Lab (AID 2284091)
# In short: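 Shared information across electrodes, tracked on days 5, 7, 9 and 12 of network development and collapsed as trapezoidal area under the curve. Rat cortical cultures were treated continuously from plating, with treatment renewed at feeds on DIV 5 and 9; DMSO baseline, negative-direction fit.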
# [5] = CCTE_Shafer_MEA_dev_correlation_coefficient_mean: CCTE's Neural Network Formation Assay for Mean Correlation Coefficient, Shafer Lab (AID 2284093)
# In short: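 Primary rat cortical neurons on PEI-coated 48-well MEA plates (16 electrodes/well) were exposed from plating day 0 through DIV12, with compound renewed at DIV5 and 9. Pairwise spike correlations were averaged per well; trapezoidal AUC across DIV5, 7, 9, 12.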
# [6] = IUF_NPC1b_proliferation_BrdU_72hr: Leibniz Research Institute for Environmental Medicine (IUF) 72-hour Neural Progenitor Cell Bromodeoxyuridine (BrdU) Proliferation Assay (NPC1b) (AID 2284207)
# In short: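 Human fetal cortex-derived (GW 16-19) neural progenitor spheres, 0.25-0.35 mm, one per well in EGF/FGF proliferation medium, exposed to compound for 72 h at 37C, pH 7.2-7.6. BrdU incorporation over the final 16 h read by luminescence ELISA, relative to DMSO.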
# [7] = IUF_NPC1a_proliferation_area_72hr: Leibniz Research Institute for Environmental Medicine (IUF) 72-hour Neural Progenitor Cell Proliferation Area Assay (NPC1a) (AID 2284208)
# In short: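 hNPC spheres (human fetal cortex, GW 16-19), one per poly-Hema U-bottom well; EGF+FGF medium; dosed day 0, no re-dosing; 72 h, 37C, 5% CO2; phase-contrast sphere area; DMSO = baseline; minus-GF = positive ctrl.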
# [8] = IUF_NPC1_viability_72hr: Viability Assessment at 72 hours in the Leibniz Research Institute for Environmental Medicine (IUF) Neural Progenitor Cell Proliferation Assay (NPC1) (AID 2284209)
# In short: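 Viability was measured by resazurin-to-resorufin fluorescence (alamar blue) after 72 h of continuous exposure without compound renewal. Each well held one hNPC sphere (gestational week 16-19 fetal cortex, 0.25-0.35 mm) cultured in EGF/FGF proliferation medium at 37C and pH 7.2-7.6.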
# [9] = CCTE_Mundy_HCI_Cortical_Synap_Neur_Matur_NeuriteSpotCountPerNeuriteLength: CCTE's Synaptogenesis and Neurite Maturation Assay in rat cortical cells for Neurite Spot Count per Neurite Length, Mundy Lab (AID 2284210)
# In short: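 Synaptophysin spots per unit neurite length, measured by automated imaging of MAP2/synaptophysin/Hoechst-stained neurons. Cultures from rat cortex received chemical at DIV 7 with media change through DIV 12; glial growth arrested by AraC at DIV 5; DMSO baseline.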
# [10] = CCTE_Mundy_HCI_Cortical_Synap_Neur_Matur_BPCount: CCTE's Synaptogenesis and Neurite Maturation Assay in rat cortical cells for Branch Point Count, Mundy Lab (AID 2284211)
# In short: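 HCI read-out of branch points from MAP2/synaptophysin/Hoechst immunofluorescence; rat cortical cultures, AraC DIV 5, dosing DIV 7, fixed DIV 12; fit in positive direction vs DMSO baseline.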
# [11] = CCTE_Mundy_HCI_Cortical_NOG_NeuriteCount: CCTE's Neurite Outgrowth Assay in rat cortical cells for Neurite Count, Mundy Lab (AID 2284212);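 also: cells fixed about two days after chemical exposure began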
# In short: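 Rat cortical primary cells; compound added 2 h post-plating, 1/10 dilution of working solution. Anti-betaIII-tubulin/AF488 ICC; ArrayScan neurite count vs DMSO.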
# [12] = CCTE_Mundy_HCI_Cortical_NOG_NeuriteLength: CCTE's Neurite Outgrowth Assay in rat cortical cells for Neurite Length, Mundy Lab (AID 2284213)
# In short: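 First, rat primary cortical cells were plated and, 2 h later, given test chemical as a 1/10 dilution. Finally, βIII-tubulin immunostaining enabled automated imaging of neurite length.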
# [13] = CCTE_Mundy_HCI_Cortical_Synap_Neur_Matur_NeuriteLength: CCTE's Synaptogenesis and Neurite Maturation Assay in rat cortical cells for Neurite Length, Mundy Lab (AID 2284214)
# In short: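 Neurite length quantified by automated high-content imaging of MAP2, synaptophysin and Hoechst staining. Rat cortical cells received chemical from DIV 7 to DIV 12 […], glial growth arrested by AraC at DIV 5; DMSO baseline.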
# [14] = CCTE_Mundy_HCI_Cortical_Synap_Neur_Matur_NeuriteSpotCountPerNeuron: CCTE's Synaptogenesis and Neurite Maturation Assay in rat cortical cells for Neurite Spot Count per Neuron Count, Mundy Lab (AID 2284215)
# In short: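 Read-out: neurite-associated synaptophysin puncta per neuron, imaged by high-content analysis after MAP2, synaptophysin and Hoechst staining. Rat primary cortical cultures, dosed DIV 7 through DIV 12; DMSO served as baseline.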
# [15] = CCTE_Mundy_HCI_Cortical_Synap_Neur_Matur_SynapseCount: CCTE's Synaptogenesis and Neurite Maturation Assay in rat cortical cells for Synapse Count, Mundy Lab (AID 2284218)
# In short: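 High-content imaging of synaptophysin puncta per MAP2-positive neuron (Hoechst nuclei) in rat cortical cells exposed DIV 7–12 after glial arrest with AraC at DIV 5; decrease relative to DMSO scored.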
# [16] = CCTE_Mundy_HCI_Cortical_Synap_Neur_Matur_NeuriteCount: CCTE's Synaptogenesis and Neurite Maturation Assay in rat cortical cells for Neurite Count, Mundy Lab (AID 2284222);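 also: exposure from day 7 to day 12 in vitro with readout at day 12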
# In short: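 Rat cortical neurons, 96-well; AraC DIV 5; chemical + media change DIV 7; end DIV 12. Fix PFA/Hoechst, anti-MAP2 + anti-synaptophysin IF. HCI neurite count vs DMSO baseline.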
# [17] = CCTE_Mundy_HCI_Cortical_Synap_Neur_Matur_CellBodySpotCount: CCTE's Synaptogenesis and Neurite Maturation Assay in rat cortical cells for Cell Body Spot Count, Mundy Lab (AID 2284223)
# In short: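 Read-out: cell body-associated synaptophysin puncta per neuron, imaged after MAP2, synaptophysin and Hoechst staining. Rat cortical cells, AraC DIV 5, chemical dosing DIV 7, fixation DIV 12. Activity fitted in positive direction relative to DMSO baseline.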
smiles,measurement,setting,value
CCCCCC1=CCCC1=O,outcome,[1],inactive
same,AC50,[2],20 µM (active)
CCN1CN(CC)CN(CC)C1,outcome,[1],inactive
same,outcome,[2],inactive
COC(OC)(C(=O)c1ccccc1)c1ccccc1,outcome,[1],inactive
same,outcome,[2],inactive
Cc1c(C(=O)c2c[nH]n(C)c2=O)ccc(S(C)(=O)=O)c1C1=NOCC1,outcome,[3],inactive
same,outcome,[4],inactive
same,outcome,[5],inactive
same,outcome,[6],inactive
same,outcome,[7],inactive
same,outcome,[8],inactive
same,outcome,[9],inactive
same,outcome,[10],inactive
same,outcome,[11],inactive
same,outcome,[12],inactive
same,outcome,[13],inactive
same,outcome,[14],inactive
same,outcome,[15],inactive
same,outcome,[16],inactive
same,outcome,[17],inactive
O=C1CCCCCCCCCCC1,outcome,[1],inactive
same,outcome,[2],inactive
C=CCCCCCCCCC=O,outcome,[1],inactive
same,outcome,[2],inactive
C=CC(=O)OCCCCCCOC(=O)C=C,AC50,[1],14.3 µM (active)
same,AC50,[2],5.85 µM (active)
COc1ccc(C(=O)/C(Br)=C\C(=O)O)cc1,AC50,[1],27.6 µM (active) and 25.4 µM (active)
same,AC50,[2],6.83 µM (active) and 8.75 µM (active)
Oc1c(Cl)cc(Cl)c(Cl)c1Cl,outcome,[1],inactive
same,AC50,[2],33.5 µM (active)
C=CC(=O)NC(C)(C)C,outcome,[1],inactive
same,outcome,[2],inactive
CCCCCCCCC(CO)CCCCCC (stereo not given),outcome,[1],inactive
same,AC50,[2],33.7 µM (active)
CCOC(=O)/C=C\C(=O)OCC,outcome,[1],inactive
same,outcome,[2],inactive
CCCCCCC=O,outcome,[1],inactive
same,outcome,[2],inactive
CC/C=C\C/C=C\C/C=C\CCCCCCCC(=O)OC,AC50,[1],17.4 µM (active)
same,AC50,[2],5.15 µM (active)
CCOC(=O)C1=NOC(c2ccccc2)(c2ccccc2)C1,outcome,[1],inactive
same,AC50,[2],20 µM (active)
CCC1(C)C(=O)N(Cl)C(=O)N1Cl (stereo not given),outcome,[1],inactive
same,outcome,[2],inactive
O=C1CCCCCCCCCCCN1,outcome,[1],inactive
same,outcome,[2],inactive
CC1=CC=C(C(C)C)CC1,outcome,[1],inactive
same,AC50,[2],20 µM (active)
O=C(Oc1ccccc1)c1ccccc1C(=O)Oc1ccccc1,AC50,[1],20 µM (active)
same,outcome,[2],inactive
CC(c1cc(C(C)(C)C)cc(C(C)(C)C)c1O)c1cc(C(C)(C)C)cc(C(C)(C)C)c1O,AC50,[1],30.2 µM (active)
same,AC50,[2],5.95 µM (active)
C=CC(=O)OCCCCCCCC(C)C,outcome,[1],inactive
same,AC50,[2],20 µM (active)
c1ccc2c(c1)[nH]c1ccccc12,outcome,[1],inactive
same,outcome,[2],inactive
c1ccc2sc(SSN3CCOCC3)nc2c1,AC50,[1],13.2 µM (active)
same,AC50,[2],8.43 µM (active)
Oc1ccc(/C=C/c2cc(O)cc(O)c2)cc1,outcome,[1],inactive
same,AC50,[2],6.86 µM (active)
C=C(C)C(=O)OCCCCCCCCCCCC,outcome,[1],inactive
same,outcome,[2],inactive
CCc1cccc(C)c1N(C(=O)CS(=O)(=O)O)C(C)COC (stereo not given),outcome,[1],inactive
same,outcome,[2],inactive
CC(C)[N+](C)(CCOC(=O)C1c2ccccc2Oc2ccccc21)C(C)C,outcome,[1],inactive
same,outcome,[2],inactive
CC(C)CCCCCOC(=O)CS,outcome,[1],inactive
same,outcome,[2],inactive
CCCCCCCCCCCC(C)=O,outcome,[1],inactive
same,outcome,[2],inactive
CCOC(=O)C1=NN(c2ccc(Cl)cc2Cl)C(C)(C(=O)OCC)C1 (stereo not given),outcome,[1],inactive
same,AC50,[2],20 µM (active)
CC(Cl)COP(=O)(OCC(C)Cl)OCC(C)Cl (stereo not given),outcome,[1],inactive
same,outcome,[2],inactive
